Screening results deposited in PubChem by Broad Institute.
PvdQ acylase – P. aeruginosa PvdQ acylase inhibition; purified PvdQ acylase, fluorescence plate reader; inhibition, % at 10 µM; actives 0.063% (n = 340,000); in the data active = inhibition above about 30%, passing the limit was not always enough;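 note: 0% = vehicle neutral wells and 100% = reference inhibitor wells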
Statin myotox sup – suppression of simvastatin myotoxicity | C2C12 myotubes + simvastatin, ATP luminescence, 48 h; scaled: DMSO 0, geranylgeraniol control 100 | rescue of ATP level, % at 7.49 µM | actives 0.78% (n = 330,000);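 active = mean ATP rescue above about 67%, or every replicate alone reaching that limit, limit read from the data, passing the limit was not always enough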;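 note: myotubes were challenged with 10 µM simvastatin during compound exposure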
PGC1a acetyl inh – lowers PGC1a acetylation signal in U2OS cells; actives 0.17% (n = 350,000); AlphaScreen anti-acetyl-lysine; with virally co-expressed GCN5 acetyltransferase; inhibition, % at 15.6 µM;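 active = every replicate shows inhibition of at least 40%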;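 note: 0% = neutral control wells and 100% = positive control wells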
DENV2 CPE – protects cells from dengue virus 2 cytopathic effect; DENV2-infected cells, cytopathic effect rescue, plate reader; CPE inhibition, % at 9.99 µM; actives 1.7% (n = 350,000); AID 651640; in the data active = CPE inhibition above about 20%, passing the limit was not always enough; tested in BHK-21 cells;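 note: 0% = median of neutral control wells and 100% = median of positive control wells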
miR-122 sensor – inhibitors of miR-122 in Huh7 cells | Huh7 miR-122 Renilla luciferase sensor, 48 h; neutral wells = 0, positive control = 100 | activation (reporter increase), % at 12.5 µM | actives 0.3% (n = 340,000) | AID 602342;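 active = mean replicate activation score at least 90 and every replicate individually at or above 90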;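 note: higher luciferase means less miR-122 activity so hits act as miR-122 inhibitors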
Active calls of the source: *; u = inconclusive; x = no result shown; [ ] = dose if it differs, or a comment. Shown are actives, neighbours in structure and some others; about 2.2% of the full set was active somewhere.

SMILES	PvdQ acylase	Statin myotox sup	PGC1a acetyl inh	DENV2 CPE	miR-122 sensor
C[C@@H]1CCCCO[C@@H](CN(C)C(=O)c2ccccc2)[C@H](C)CN([C@@H](C)CO)C(=O)c2cc(NS(=O)(=O)c3cccs3)ccc2O1	x	90.4*	x	6.2	-4.8[16.7 µM]
Cc1ccccc1NC(=O)Nc1ccc2c(c1)C(=O)N(C)[C@@H]1CC[C@@H](CC(=O)NCC3CC3)O[C@@H]1CO2	x	-7.1	1.8	-12.7	-4.4[16.7 µM]
CC(C)NC(=O)N(C)C[C@H]1Oc2ccc(NS(=O)(=O)c3ccc(Cl)cc3)cc2C(=O)N([C@@H](C)CO)C[C@H]1C	x	-17.3	-7.9	15.5	-4.1[16.7 µM]
CNc1nc(Oc2cccc(NC(C)=O)c2)c2sccc2n1	x	-3.0	5.1	52.7*	48.7
C[C@@H]1CN([C@@H](C)CO)C(=O)Cc2cc(NC(=O)CCCCCC(=O)Nc3ccccc3N)ccc2O[C@@H]1CN(C)Cc1ccc(Cl)c(Cl)c1	x	37.3	-3.4	11.4	-13.0[16.7 µM]
O=C(NC1CCSc2ccccc21)c1cccc(OC(F)F)c1 (centres undefined)	-11.0	67.1*	5.2	-2.0	2.0
C[C@@H]1CN([C@@H](C)CO)C(=O)Cc2cc(NC(=O)c3ccncc3)ccc2O[C@@H]1CN(C)Cc1ccc(C(F)(F)F)cc1	x	0.6	-18.6	31.2*	-7.5[16.7 µM]
CNC[C@@H]1Oc2ccc(NC(=O)NC(C)C)cc2C(=O)N([C@H](C)CO)C[C@H]1C	x	-27.9	1.3	17.5	-0.9[16.7 µM]
O=C(C[C@@H]1C=C[C@H](NS(=O)(=O)c2ccccc2)[C@H](CO)O1)NCc1ccccc1F	x	-1.1	4.1	-9.5	x
CO[C@H]1CN(C)C(=O)c2ccc(NC(C)=O)cc2OC[C@@H](C)N(S(C)(=O)=O)C[C@@H]1C	x	-5.7	x	1.0	0.8[16.7 µM]
CCCNC(=O)Nc1ccc2c(c1)C(=O)N(C)C[C@H](OC)[C@@H](C)CN(C(=O)c1ccccc1F)[C@@H](C)CO2	x	4.7	5.9	-3.7	x
COc1ccc(S(=O)(=O)N(C)C[C@H]2Oc3c(NC(=O)Nc4ccc(C(F)(F)F)cc4)cccc3C(=O)N([C@H](C)CO)C[C@@H]2C)cc1	-7.9	7.2	-3.0	20.8*	5.7
CCC(=O)Nc1ccc2c(c1)OC[C@@H](C)N(C(=O)Cc1cccnc1)C[C@@H](C)[C@H](OC)CN(C)C2=O	x	16.5	3.9	27.1*	x
Cc1c(C)c2c(OCC(=O)N3CCC(O)CC3)cc3c(c2oc1=O)CCC(C)(C)O3	-53.5	9.5	-7.6	46.6*	0.6
C[C@@H]1CN([C@H](C)CO)C(=O)c2cc(NS(=O)(=O)c3ccc(F)cc3)ccc2O[C@@H](C)CCCCO[C@@H]1CN(C)C(=O)CCCN(C)C	x	x	10.1	17.7	4.1[16.7 µM]
O=C(COC(=O)c1cccc(Br)c1)Nc1ccc2[nH]c(=O)[nH]c2c1	0.5	4.2	-6.8	72.7*	-17.1
N#C[C@H]1[C@@H](c2ccccc2-c2ccccc2F)[C@H](CO)N1C(=O)C1CC1	x	x	2.3	25.5*	x
O=[S@]1Oc2ccccc2-c2ccccc21	-1.1	x	19.1	67.5*	x
CC=Cc1ccc2n(c1=O)C[C@H]1[C@H](CO)[C@@H](C(=O)NCC)N(Cc3cccc(F)c3)[C@@H]21 (mixture of isomers)	x	-6.9	x	-3.8	-0.6[16.7 µM]
O=C(Nc1ccc2cn[nH]c2c1)c1c(Cl)cccc1Cl	3.0	x	-2.0	x	-0.7
CC(C)Cc1ccc(CN2CC[C@@H](NS(=O)(=O)c3ccccc3)C2)cc1	x	x	3.9	2.3	x
CCN(CC)S(=O)(=O)c1ccc(NC(=O)c2ccccc2N(C)S(C)(=O)=O)cc1	-8.4	-8.8	-2.5	x	2.5
CN1C[C@H]2[C@@H](c3ccccc31)[C@H](CO)N2C(=O)Nc1ccccc1	x	-4.6	5.7	x	-16.7[16.7 µM]
COc1ccc(/C=C2\SC(=O)N(CC(=O)Nc3cccnc3)C2=O)cc1OC	-9.5	-2.3	-6.5	22.7*	8.1
Cc1ccc(-c2cnc3c(c2)C(=O)N([C@@H](C)CO)C[C@@H](C)[C@H](CN(C)C(=O)c2ccc(F)cc2)O3)cc1	x	42.3	1.1	-1.0	-0.7[16.7 µM]
SMILES	PvdQ acylase	Statin myotox sup	PGC1a acetyl inh	DENV2 CPE	miR-122 sensor
C[C@H]1CCCCO[C@@H](CN(C)S(=O)(=O)c2ccc(Cl)cc2)[C@@H](C)CN([C@@H](C)CO)C(=O)c2cc(NS(C)(=O)=O)ccc2O1	x	15.9	-4.0	-3.7	-3.6[16.7 µM]
CC(=O)C1=C(N2CCCCC2)CCC1=O	-13.6	95.5*	-2.9	x	-9.2
N#C[C@H]1[C@@H](c2ccc(C3=CCCCC3)cc2)[C@@H](CO)N1S(=O)(=O)c1cccc(F)c1	x	-6.6	-1.5	91.6*	x
CN(C)CC(=O)N[C@H]1CC[C@@H](CCNC(=O)C2CCCC2)O[C@H]1CO	x	7.6	2.4	-4.9	-5.9[16.7 µM]
Cc1cccc(C)c1OCC(O)CNC(C)C (centres undefined)	-7.9	29.2	-7.8	x	4.9
CCCC(=O)Nc1ccc2c(c1)C(=O)N(C)C[C@@H](OC)[C@@H](C)CN(Cc1ccccc1)[C@H](C)CO2	x	13.0	5.1	-2.6	-10.1[16.7 µM]
O=C(C1CCC1)N1[C@@H](CO)[C@@H](c2ccccc2)C12CN(Cc1ccccc1)C2	x	x	-13.3	-4.4	x
Cc1ccc(CNC(=O)C(CC(C)C)OC(=O)c2ccco2)cc1 (centres undefined)	5.1	20.8	x	30.5*	x
O=C(C[C@@H]1CC[C@H](NC(=O)Nc2cccc(F)c2)[C@@H](CO)O1)NCC1CC1	x	-7.8	2.6	-0.7	-1.8[16.7 µM]
COC(=O)c1ccc(C)c(NS(=O)(=O)c2ccc(OC)c(OC)c2)c1	-10.5	-7.7	x	x	130.8*
O=C(c1cnccn1)N1CCN(C/C=C/c2ccccc2)CC1	-13.0	102.3*	-1.8	x	-6.0
O=C([C@@H]1[C@@H](CO)[C@@H]2Cn3c(ccc(-c4ccncc4)c3=O)[C@@H]2N1Cc1cocn1)N1CCCCC1	x	5.7	x	4.0	x
C[C@H](CO)N1C[C@H](C)[C@H](CN(C)C)Oc2ccc(NC(=O)Nc3cccc4ccccc34)cc2CC1=O	x	4.8	1.8	35.3*	-5.3[16.7 µM]
CO[C@@H]1CN(C)C(=O)c2ccc(NC(=O)C3CC3)cc2OC[C@@H](C)N(CCC(F)(F)F)C[C@H]1C	x	x	7.5	-4.3	x
COc1ccc2c3c([nH]c2c1)[C@H](CO)N(S(=O)(=O)c1ccc(C)cc1)CC31CN(C(=O)Cc2cccnc2)C1	x	x	0.9	27.5*	x
O=C(CN1CCOCC1)NCC[C@@H]1CC[C@H](NC(=O)c2ccc3c(c2)OCO3)[C@@H](CO)O1	x	-1.4	10.9	22.0*	x
CC(C)(C)OC(=O)N1CCC(CC2CC(c3ccccc3)=NO2)(C(=O)O)CC1 (centres undefined)	14.8	7.3	x	u	x
COc1ccc(S(=O)(=O)N(C)C[C@@H]2OCCCC[C@@H](C)Oc3ccc(NC(=O)CCCN(C)C)cc3C(=O)N([C@H](C)CO)C[C@H]2C)cc1	x	x	-7.7	-6.6	-3.2[16.7 µM]
